Compounds without any hit were thinned out: in the full panel of roughly 83,000, 20% have a hit.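 96-well plates, one dose, 48 hours. Percent growth reported; active if below 10.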 Active and inactive are the calls of the source.
Key:
Assay in all cases: NCI-60 one-dose screen, 48 h (100 = growth as untreated, 0 = no growth, -100 = all killed)
Details in all cases: 10 µM unless noted
NCI-H23 lung = tested on: NCI-H23 lung
NCI-H322M lung = tested on: NCI-H322M lung
HOP-62 NSCLC = tested on: HOP-62 NSCLC
NCI-H460 lung = tested on: NCI-H460 lung
HOP-92 NSCLC = tested on: HOP-92 NSCLC
NCI-H522 lung = tested on: NCI-H522 lung
A549/ATCC NSCLC = tested on: A549/ATCC NSCLC
786-0 renal = tested on: 786-0 renal
COLO 205 colon = tested on: COLO 205 colon
DU-145 prostate = tested on: DU-145 prostate
K-562 leukemia = tested on: K-562 leukemia
MALME-3M melanoma = tested on: MALME-3M melanoma
MDA-MB-231 breast = tested on: MDA-MB-231 breast
RXF 393 renal = tested on: RXF 393 renal
SF-268 CNS = tested on: SF-268 CNS
SF-295 CNS = tested on: SF-295 CNS
SF-539 CNS = tested on: SF-539 CNS
UACC-257 melanoma = tested on: UACC-257 melanoma
M14 melanoma = tested on: M14 melanoma
HCT-15 colon = tested on: HCT-15 colon

Measured: growth

CCN(CCO)CCNc1ccc(C)c2sc3cc(Cl)ccc3c(=O)c12
inactive: NCI-H23 lung 59.6% | NCI-H322M lung 47% | HOP-62 NSCLC 38.5% | NCI-H522 lung 50.2% | A549/ATCC NSCLC 24.6% | DU-145 prostate 16.9% | SF-268 CNS 44.6% | SF-295 CNS 12.5% | SF-539 CNS 73.1%
active: NCI-H460 lung -75.9% | HOP-92 NSCLC 4.54% | 786-0 renal -60.1% | COLO 205 colon -80.9% | K-562 leukemia -43.6% | MALME-3M melanoma -27.8% | MDA-MB-231 breast -42.8% | RXF 393 renal 5.22% | UACC-257 melanoma -49.8% | M14 melanoma -74.2% | HCT-15 colon -44.9%

Cc1sc2ncnc(Sc3nc4ccccc4[nH]3)c2c1C
inactive: NCI-H23 lung 57%
active: NCI-H322M lung -18.4% | HOP-62 NSCLC -62.6% | NCI-H460 lung -78.9% | HOP-92 NSCLC -12.1% | NCI-H522 lung -78.6% | A549/ATCC NSCLC -55.1% | 786-0 renal -94.7% | COLO 205 colon -74.6% | DU-145 prostate -83.2% | K-562 leukemia -47.4% | MALME-3M melanoma -82.7% | MDA-MB-231 breast -79.5% | RXF 393 renal -59.7% | SF-268 CNS -78.3% | SF-295 CNS -81.7% | SF-539 CNS -95.5% | UACC-257 melanoma -88.6% | M14 melanoma -78.9% | HCT-15 colon -38%

CN1C(=O)N(C)C2Nn3c(s/c(=C4\C(=O)N(CCc5ccccc5)c5ccccc54)c3=O)=NC21 (stereo not given)
inactive: NCI-H23 lung 72% | NCI-H322M lung 72.6% | HOP-62 NSCLC 75.9% | NCI-H460 lung 95.4% | HOP-92 NSCLC 93.2% | NCI-H522 lung 36.7% | A549/ATCC NSCLC 55.6% | 786-0 renal 61.8% | COLO 205 colon 60.1% | DU-145 prostate 63% | K-562 leukemia 34.9% | MALME-3M melanoma 85.1% | MDA-MB-231 breast 80.5% | RXF 393 renal 64.1% | SF-268 CNS 60.9% | SF-295 CNS 72% | SF-539 CNS 48.4% | UACC-257 melanoma 62.3% | M14 melanoma 57.3% | HCT-15 colon 44.6%

Clc1ccc(Nc2nnc(-c3ccc4c(c3)OCO4)o2)cc1
inactive: NCI-H23 lung 101% | NCI-H322M lung 98.9% | HOP-62 NSCLC 114% | NCI-H460 lung 103% | HOP-92 NSCLC 99.8% | NCI-H522 lung 80.9% | A549/ATCC NSCLC 97.8% | 786-0 renal 97.9% | COLO 205 colon 107% | DU-145 prostate 98.9% | K-562 leukemia 62.4% | MALME-3M melanoma 99% | MDA-MB-231 breast 108% | RXF 393 renal 130% | SF-268 CNS 107% | SF-295 CNS 115% | SF-539 CNS 104% | UACC-257 melanoma 100% | M14 melanoma 102% | HCT-15 colon 95.8%

O=c1oc2ccc(I)cc2c(=O)n1-c1ccc(Cl)cc1F
active: NCI-H23 lung -9.99% | NCI-H322M lung 5.32% | HOP-62 NSCLC -3.85% | NCI-H460 lung 3.56% | HOP-92 NSCLC -6.61% | NCI-H522 lung -17.1% | A549/ATCC NSCLC 6.01% | 786-0 renal 8.94% | K-562 leukemia 4.68% | MALME-3M melanoma -21.2% | MDA-MB-231 breast -12.6% | RXF 393 renal 4.98% | SF-295 CNS -48.1% | SF-539 CNS 7.99% | UACC-257 melanoma -15.1% | M14 melanoma 9.12% | HCT-15 colon 2.13%
inactive: COLO 205 colon 52.1% | DU-145 prostate 19.5% | SF-268 CNS 12%

O=C(CCc1nnc2sc(COc3ccccc3)nn12)c1nc2ncccc2[nH]1
inactive: NCI-H23 lung 85.4% | NCI-H322M lung 91.9% | HOP-62 NSCLC 90.7% | NCI-H460 lung 93.3% | HOP-92 NSCLC 93.6% | NCI-H522 lung 79.4% | A549/ATCC NSCLC 107% | 786-0 renal 108% | COLO 205 colon 107% | DU-145 prostate 106% | K-562 leukemia 107% | MALME-3M melanoma 91.4% | MDA-MB-231 breast 91.8% | RXF 393 renal 98.4% | SF-268 CNS 96% | SF-295 CNS 103% | SF-539 CNS 100% | UACC-257 melanoma 98.9% | M14 melanoma 95.6% | HCT-15 colon 100%

NC1(N2SC(S)=C3CCCC=C32)CCCCC1
inactive: NCI-H23 lung 105% | NCI-H322M lung 99.8% | HOP-62 NSCLC 101% | NCI-H460 lung 107% | HOP-92 NSCLC 96.6% | NCI-H522 lung 81.9% | A549/ATCC NSCLC 100% | 786-0 renal 106% | COLO 205 colon 107% | DU-145 prostate 98.3% | K-562 leukemia 84.9% | MALME-3M melanoma 102% | MDA-MB-231 breast 107% | RXF 393 renal 129% | SF-268 CNS 96.3% | SF-295 CNS 115% | SF-539 CNS 104% | UACC-257 melanoma 99.8% | M14 melanoma 101% | HCT-15 colon 108%

CC(C)Cn1c2c(c(=S)[nH]c1=O)CCC2
inactive: NCI-H23 lung 104% | NCI-H322M lung 103% | HOP-62 NSCLC 102% | NCI-H460 lung 105% | HOP-92 NSCLC 113% | NCI-H522 lung 96.1% | A549/ATCC NSCLC 103% | 786-0 renal 104% | COLO 205 colon 117% | DU-145 prostate 111% | K-562 leukemia 103% | MALME-3M melanoma 103% | MDA-MB-231 breast 101% | RXF 393 renal 109% | SF-268 CNS 98.6% | SF-295 CNS 107% | SF-539 CNS 97.4% | UACC-257 melanoma 109% | M14 melanoma 105% | HCT-15 colon 105%

COc1ccc(C2C3=C(COC3=O)N(CCO)c3cc4c(cc32)CCC4)cc1 (stereo not given)
inactive: NCI-H23 lung 87.2% | NCI-H322M lung 96.2% | HOP-62 NSCLC 51.5% | NCI-H460 lung 25.9% | HOP-92 NSCLC 70.8% | NCI-H522 lung 37.8% | A549/ATCC NSCLC 46.6% | 786-0 renal 54.8% | COLO 205 colon 52.1% | DU-145 prostate 78.5% | K-562 leukemia 24% | MALME-3M melanoma 64.7% | MDA-MB-231 breast 70.9% | RXF 393 renal 30.5% | SF-268 CNS 74.5% | SF-295 CNS 16.3% | SF-539 CNS 57.2% | UACC-257 melanoma 57.1% | M14 melanoma 38% | HCT-15 colon 37.3%

COc1ccc(/C=C/C(=O)c2c(C)nc3ccccc3c2/C=C/c2ccccc2)c(OC)c1
inactive: NCI-H23 lung 73.4% | NCI-H322M lung 89.3% | HOP-62 NSCLC 108% | NCI-H460 lung 80.3% | HOP-92 NSCLC 66.8% | NCI-H522 lung 70.5% | A549/ATCC NSCLC 78.5% | 786-0 renal 94.1% | COLO 205 colon 94.7% | DU-145 prostate 90.4% | K-562 leukemia 69.6% | MALME-3M melanoma 106% | MDA-MB-231 breast 68.9% | RXF 393 renal 89.6% | SF-268 CNS 80.7% | SF-295 CNS 90.9% | SF-539 CNS 100% | UACC-257 melanoma 104% | M14 melanoma 97.3% | HCT-15 colon 72.2%

c1ccc(-c2ccc(-c3nc4ccccc4[nH]3)cc2)cc1
active: K-562 leukemia 7.32%
inactive: NCI-H23 lung 94% | NCI-H322M lung 98.9% | HOP-62 NSCLC 80.5% | NCI-H460 lung 95.6% | HOP-92 NSCLC 69.7% | NCI-H522 lung 94.3% | A549/ATCC NSCLC 91.8% | 786-0 renal 88% | COLO 205 colon 102% | DU-145 prostate 95.2% | MALME-3M melanoma 92.4% | MDA-MB-231 breast 64.3% | RXF 393 renal 92.1% | SF-268 CNS 77.8% | SF-295 CNS 101% | SF-539 CNS 99% | UACC-257 melanoma 98% | M14 melanoma 93.8% | HCT-15 colon 78.5%

O=C(NC1CCN(Cc2ccccc2)CC1)c1cc2nc(-c3ccc(Cl)s3)cc(C(F)(F)F)n2n1
inactive: NCI-H23 lung 90.8% | NCI-H322M lung 113% | HOP-62 NSCLC 70.7% | NCI-H460 lung 26.6% | HOP-92 NSCLC 51.9% | A549/ATCC NSCLC 81.9% | 786-0 renal 102% | DU-145 prostate 83.3% | MDA-MB-231 breast 57.1% | RXF 393 renal 94.8% | SF-268 CNS 66.7% | M14 melanoma 48.7% | HCT-15 colon 94.7%
active: NCI-H522 lung -31.9% | COLO 205 colon -48.6% | K-562 leukemia 5.49% | MALME-3M melanoma -84.1% | SF-295 CNS -68.6% | SF-539 CNS 2.96% | UACC-257 melanoma -65.5%

CC(C)CCNCC(O)Cn1c2ccccc2c2ccccc21 (stereo not given)
inactive: NCI-H23 lung 25.4% | NCI-H322M lung 30.7% | HOP-62 NSCLC 18.1% | NCI-H522 lung 20.3% | A549/ATCC NSCLC 11.9% | 786-0 renal 25.2% | MDA-MB-231 breast 41.6% | SF-268 CNS 30.7% | SF-539 CNS 16.1% | M14 melanoma 11.8% | HCT-15 colon 14.9%
active: NCI-H460 lung 1.52% | HOP-92 NSCLC -13.7% | COLO 205 colon 2.79% | DU-145 prostate 9.71% | K-562 leukemia 1.84% | MALME-3M melanoma -12.3% | RXF 393 renal 8.43% | SF-295 CNS -40% | UACC-257 melanoma 1.45%

CC[C@]1(O)C[C@@H]2CN(CCc3c([nH]c4ccccc34)[C@@](C(=O)OC)(c3cc4c(cc3OC)N(C)[C@H]3[C@@](O)(C(=O)OC)[C@H](OC(=O)CCCBr)[C@]5(CC)C=CCN6CC[C@]43[C@@H]65)C2)C1
active: NCI-H460 lung 5.85% | HOP-92 NSCLC -0.264% | NCI-H522 lung -27% | COLO 205 colon -53.2% | DU-145 prostate 5.82% | K-562 leukemia 8.93% | MDA-MB-231 breast -16.5% | SF-295 CNS 8.8% | SF-539 CNS -10.4% | M14 melanoma -11%
inactive: NCI-H23 lung 33.1% | NCI-H322M lung 38.7% | HOP-62 NSCLC 29.2% | A549/ATCC NSCLC 15.2% | 786-0 renal 10.4% | MALME-3M melanoma 39.4% | RXF 393 renal 34.2% | SF-268 CNS 21.2% | UACC-257 melanoma 62% | HCT-15 colon 10.5%

O=C(O)CCCN1C(=O)C2C3CCC(C3)C2C1=O (stereo not given)
inactive: NCI-H23 lung 101% | NCI-H322M lung 107% | HOP-62 NSCLC 109% | NCI-H460 lung 116% | HOP-92 NSCLC 107% | NCI-H522 lung 88% | A549/ATCC NSCLC 104% | 786-0 renal 106% | COLO 205 colon 119% | DU-145 prostate 115% | K-562 leukemia 105% | MALME-3M melanoma 96% | MDA-MB-231 breast 130% | RXF 393 renal 83.8% | SF-268 CNS 107% | SF-295 CNS 109% | SF-539 CNS 103% | UACC-257 melanoma 111% | M14 melanoma 105% | HCT-15 colon 103%

Reference: PubChem BioAssay (NCI)
